# PubChem BioAssay (Tox21)
# Records with an inconclusive call do not appear. Calls of active or inactive are those of the source. Unless noted, the call rests on the fitted dose curve.
# Tested on: not listed separately
# Assay: qHTS assay to identify small molecule agonists of the endoplasmic reticulum stress response signaling pathway (AID 1159516; active means well fitted activation curve with a large enough effect in the signal ratio in the repeat runs, not every such curve was filed as active; the % refers to the signal ratio; further: on the % scale 0 is the no-effect control and ±100 the full control effect)
# Conditions: ESRE-bla HeLa, ER stress beta-lactamase reporter, 5 h; series mostly up to 61 µM; activation: at the top concentration
# In short: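 Reporter HeLa cells (ESRE-beta-lactamase) underwent 5 hr compound incubation at 37 C and 5% CO2 in quantitative HTS format. Detection followed 2 hr of FRET substrate loading at room temperature.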
row,SMILES,activation
1,OCC(CBr)(CBr)CBr,-4.4% (inactive)
2,CCCNC(C)C(=O)Nc1c(C)csc1C(=O)OC (stereo not drawn),-0.737% (inactive)
3,CC1=C(O)C(=O)OC1C (stereo not drawn),1.09% (inactive)
4,O=C1CCCc2ccccc21,-0.336% [at 78.8 µM] (inactive)
5,COC(C)CCO (stereo not drawn),-1.5% (inactive)
6,CCCc1c2oc(C(=O)O)cc(=O)c2cc2c(=O)cc(C(=O)O)n(CC)c12,-1.14% (inactive)
7,CN1CCN(c2c(F)cc3c(=O)c(C(=O)O)cn(CCF)c3c2F)CC1,0.138% (inactive)
8,CC(C)Nc1nc(N)nc(Cl)n1,0.152% (inactive)
9,CC(=O)N[C@@H](CC(C)C)C(=O)O,0.37% (inactive)
10,CCCS(=O)c1ccc2nc(NC(=O)OC)[nH]c2c1 (stereo not drawn),-1.51% (inactive)
11,COc1cc(Cl)ccc1Cl,1.21% [at 78.8 µM] (inactive)
12,O=C1N(c2ccccc2)c2ccccc2C1(Cc1ccncc1)Cc1ccncc1,0% (inactive)
13,C1CCOC1,2.01% [at 78.8 µM] (inactive)

# Tested on: not listed separately
# Assay: qHTS assay to identify small molecule agonists of the endoplasmic reticulum stress response signaling pathway - cell viability counter screen (AID 1159517);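 further: HeLa cells carrying an ER stress response element beta-lactamase reporter; on the % scale 0 is the no-effect control and ±100 the full control effect; nearly all actives have a fitted effect of over 50% in size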
# Conditions: ESRE-bla HeLa viability, CellTiter-Glo luminescence, 5 h; series mostly up to 61 µM; activity change, negative = cytotoxicity: at the top concentration
# In short: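 HeLa cells carrying an ESRE-driven beta-lactamase reporter receive compound for 5 hr at 37 C. Cell viability is then gauged with CellTiter-Glo by luminescence, 30 min at room temperature.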
row,SMILES,"activity change, negative = cytotoxicity"
1,CN(CC1(C)CCCO1)S(=O)(=O)c1ccc(Cl)c(S(N)(=O)=O)c1 (stereo not drawn),-0.561% (inactive)
2,OCc1ccccc1O,1.44% (inactive)
3,CN1C(=O)CC(c2ccccc2)C1=O (stereo not drawn),8.01% (inactive)
4,O=S(=O)(O)C(F)(F)F,3.61% (inactive)
5,CCCCC1CCC(=O)O1 (stereo not drawn),-5.19% (inactive)
6,CCOc1ccc(NC(N)=O)cc1,8.59% (inactive)
7,NC/C=C/C(=O)O,-0.152% (inactive)
8,CCCCC(=O)O[C@]1(C(=O)CO)[C@H](C)C[C@H]2[C@@H]3CCC4=CC(=O)C=C[C@]4(C)[C@@]3(F)[C@@H](O)C[C@@]21C,17.8% (inactive)
9,CCCCc1ccc2nc(NC(=O)OC)[nH]c2c1,-0.38% (inactive)
10,O=C(O)c1ccccc1Nc1cc(Cl)ccc1C(=O)O,1.15% [at 28.5 µM] (inactive)
11,CCCCCOc1ccc(C2SC(=O)NC2=O)cc1OCC (stereo not drawn),-3.95% (inactive)
12,CC(C)CC(=O)OCc1ccccc1,-0.693% (inactive)
13,CC/C=C\CCOC(=O)C(C)C,15.3% (inactive)
14,CN(CCCN1c2ccccc2CCc2ccccc21)CC(=O)c1ccc(Cl)cc1,2.31% (inactive)
15,CCNCCO,3.78% (inactive)
16,CCCCNc1ccc(C(=O)OCCN(CC)CC)cc1,13.2% (inactive)
17,CCOC(=O)NCCC[Si](OCC)(OCC)OCC,10.5% (inactive)
18,Cc1ccc([N+](=O)[O-])c(N)c1,-28.6% (inactive)

row,SMILES,"activity change, negative = cytotoxicity"
1,N#Cc1ccc(C(c2ccc(C#N)cc2)n2cncn2)cc1,-9.47% (inactive)
2,O=C1CCC(C2CCCCC2)CC1,7.7% (inactive)
3,NC(=O)NS(=O)(=O)c1ccc(Cl)cc1,10.4% (inactive)
4,CCCCCCCCOC(=O)CCCCCCCCC(=O)OCCCCCCCC,-4.02% (inactive)
5,OCCN(CCO)c1ccccc1,2.49% (inactive)
6,OCC(CBr)(CBr)CBr,-0.551% (inactive)
7,CCCNC(C)C(=O)Nc1c(C)csc1C(=O)OC (stereo not drawn),-7.12% (inactive)
8,CC1=C(O)C(=O)OC1C (stereo not drawn),11.6% (inactive)
9,O=C1CCCc2ccccc21,3.41% [at 78.8 µM] (inactive)
10,COC(C)CCO (stereo not drawn),12.1% (inactive)
11,CCCc1c2oc(C(=O)O)cc(=O)c2cc2c(=O)cc(C(=O)O)n(CC)c12,-4.6% (inactive)
12,CN1CCN(c2c(F)cc3c(=O)c(C(=O)O)cn(CCF)c3c2F)CC1,4.87% (inactive)
13,CC(C)Nc1nc(N)nc(Cl)n1,17.8% (inactive)
14,CC(=O)N[C@@H](CC(C)C)C(=O)O,5.45% (inactive)
15,CCCS(=O)c1ccc2nc(NC(=O)OC)[nH]c2c1 (stereo not drawn),-1.59% (inactive)
16,COc1cc(Cl)ccc1Cl,-20.6% [at 78.8 µM] (inactive)
17,O=C1N(c2ccccc2)c2ccccc2C1(Cc1ccncc1)Cc1ccncc1,0.0819% (inactive)
18,C1CCOC1,-0.559% [at 78.8 µM] (inactive)

# Tested on: not listed separately
# Assay: qHTS assay to identify small molecule antagonists of the retinoid-related orphan receptor gamma (ROR-gamma) signaling pathway - cell viability counter screen (AID 1159520; active means well fitted curve in the direction sought with a large enough effect in the repeat runs; an effect the other way counts as inactive or inconclusive; further: on the % scale 0 is the no-effect control and ±100 the full control effect; nearly all actives have a fitted effect of over 50% in size)
# Conditions: Tet-on RORgamma CHO cells viability, ATP luminescence, 16 h; series mostly up to 92.4 µM; activity, negative = cytotoxicity: at the top concentration
# In short: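 Cytotoxicity was read from cellular ATP (CellTiter-Glo luminescence) after 16 hr at 37 C with 1 uM doxycycline induction. The inducer was added 2 hr after compound transfer to Tet-on ROR gamma CHO cells.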
row,SMILES,"activity, negative = cytotoxicity"
1,OCc1ccccc1O,-0.487% [at 42.5 µM] (inactive)
2,Cc1c(C(=O)NCCO)[n+](=O)c2ccccc2n1[O-],3.08% [at 42.5 µM] (inactive)
3,CCOc1ccc(NC(N)=O)cc1,2.23% (inactive)
4,CCCCCCCCCC#N,1.32% (inactive)
5,CCCCC(=O)O[C@]1(C(=O)CO)[C@H](C)C[C@H]2[C@@H]3CCC4=CC(=O)C=C[C@]4(C)[C@@]3(F)[C@@H](O)C[C@@]21C,1.36% [at 42.5 µM] (inactive)
6,NC(=O)NS(=O)(=O)c1ccc(Cl)cc1,-0.149% [at 42.5 µM] (inactive)
7,OCCN(CCO)c1ccccc1,0.179% (inactive)
8,COC(C)CCO (stereo not drawn),-12.8% (inactive)
9,C1CCOC1,-9.19% (inactive)

# Biological target: Nuclear receptor ROR-gamma (Homo sapiens) (UniProt P51449)
# Assay: qHTS assay to identify small molecule antagonists of the retinoid-related orphan receptor gamma (ROR-gamma) signaling pathway (AID 1159521; active means well fitted curve in the direction sought with a large enough effect in the repeat runs; an effect the other way counts as inactive or inconclusive;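 further: CHO cells with doxycycline inducible ROR-gamma driving an RORE luciferase reporter; top concentration of the series differs between compounds; on the % scale 0 is the no-effect control and ±100 the full control effect; nearly all actives have a fitted effect of over 50% in size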)
# Conditions: Tet-on RORgamma CHO cells, RORE-luciferase, 16 h; series mostly up to 92.4 µM; activity change, negative = inhibition: at the top concentration
# In short: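 Inducible-expression reporter assay: doxycycline (1 uM final) switched on RORγ in CHO cells bearing a ROR response element-luciferase construct, with test compounds present from 2 h beforehand. Decreased luminescence after 16 h defined antagonist activity.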
row,SMILES,"activity change, negative = inhibition"
1,Cc1c(C(=O)NCCO)[n+](=O)c2ccccc2n1[O-],21.5% [at 42.5 µM] (inactive)
2,NC/C=C/C(=O)O,17.9% [at 42.5 µM] (inactive)
3,CCCCCCCCCC#N,1.34% (inactive)
4,CCCCc1ccc2nc(NC(=O)OC)[nH]c2c1,8.37% [at 42.5 µM] (inactive)
5,O=C(O)c1ccccc1Nc1cc(Cl)ccc1C(=O)O,-10.7% [at 19 µM] (inactive)
6,CCCCCOc1ccc(C2SC(=O)NC2=O)cc1OCC (stereo not drawn),11.8% [at 42.5 µM] (inactive)
7,CC(C)CC(=O)OCc1ccccc1,-6.08% (inactive)
8,CN(CCCN1c2ccccc2CCc2ccccc21)CC(=O)c1ccc(Cl)cc1,57.3% [at 42.5 µM] (inactive)
9,CCNCCO,2.54% (inactive)
10,CCCCNc1ccc(C(=O)OCCN(CC)CC)cc1,-11.1% [at 42.5 µM] (inactive)
11,CCOC(=O)NCCC[Si](OCC)(OCC)OCC,-2.12% (inactive)
12,Cc1ccc([N+](=O)[O-])c(N)c1,-5.44% (inactive)
13,CCCCCCCCOC(=O)CCCCCCCCC(=O)OCCCCCCCC,8.53% (inactive)
14,OCC(CBr)(CBr)CBr,-24.2% (inactive)
15,CCCc1c2oc(C(=O)O)cc(=O)c2cc2c(=O)cc(C(=O)O)n(CC)c12,7.06% [at 42.5 µM] (inactive)
16,CCCS(=O)c1ccc2nc(NC(=O)OC)[nH]c2c1 (stereo not drawn),28.5% [at 42.5 µM] (inactive)
17,O=C1N(c2ccccc2)c2ccccc2C1(Cc1ccncc1)Cc1ccncc1,-4.18% [at 42.5 µM] (inactive)

# Tested on: not listed separately
# Assay: qHTS assay to identify small molecule agonists of the AP-1 signaling pathway - cell viability counter screen (AID 1159525); further: nearly all actives have a fitted effect of over 55% in size
# Conditions: ME-180 (cervical carcinoma) AP-1-bla cells viability, ATP luminescence, 5 h; series mostly up to 76.8 µM; viability change, negative = cytotoxic: at the top concentration
# In short: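 Luminescent ATP readout (Cell Titer Glo, 30 min RT), normalised to DMSO and tetra n-octyl ammonium bromide controls. Cells were ME-180 AP-1-bla in 0.5% dialyzed FBS Opti-MEM, with a 5 h, 37 °C compound exposure.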
row,SMILES,"viability change, negative = cytotoxic"
1,CN(CC1(C)CCCO1)S(=O)(=O)c1ccc(Cl)c(S(N)(=O)=O)c1 (stereo not drawn),3.89% [at 35.3 µM] (inactive)
2,OCc1ccccc1O,4.67% [at 35.3 µM] (inactive)
3,CN1C(=O)CC(c2ccccc2)C1=O (stereo not drawn),-0.651% [at 35.3 µM] (inactive)
4,Cc1c(C(=O)NCCO)[n+](=O)c2ccccc2n1[O-],18.7% [at 35.3 µM] (inactive)
5,O=S(=O)(O)C(F)(F)F,-6.72% (inactive)
6,CCCCC1CCC(=O)O1 (stereo not drawn),10.3% (inactive)
7,CCOc1ccc(NC(N)=O)cc1,-0.584% (inactive)
8,CCCCCCCCCC#N,7.08% (inactive)
9,CCCCC(=O)O[C@]1(C(=O)CO)[C@H](C)C[C@H]2[C@@H]3CCC4=CC(=O)C=C[C@]4(C)[C@@]3(F)[C@@H](O)C[C@@]21C,-8.35% [at 35.3 µM] (inactive)
10,CC/C=C\CCOC(=O)C(C)C,9.45% (inactive)
11,CN(CCCN1c2ccccc2CCc2ccccc21)CC(=O)c1ccc(Cl)cc1,-1.99% [at 35.3 µM] (inactive)
12,CCNCCO,-0.898% (inactive)
13,CCCCNc1ccc(C(=O)OCCN(CC)CC)cc1,4.82% [at 35.3 µM] (inactive)
14,Cc1ccc([N+](=O)[O-])c(N)c1,-0.158% (inactive)
15,N#Cc1ccc(C(c2ccc(C#N)cc2)n2cncn2)cc1,-4.06% [at 35.3 µM] (inactive)
16,O=C1CCC(C2CCCCC2)CC1,-5.12% (inactive)
17,NC(=O)NS(=O)(=O)c1ccc(Cl)cc1,-3.39% [at 35.3 µM] (inactive)
18,OCCN(CCO)c1ccccc1,-2.07% (inactive)
19,CCCNC(C)C(=O)Nc1c(C)csc1C(=O)OC (stereo not drawn),0.447% [at 35.3 µM] (inactive)
20,CC1=C(O)C(=O)OC1C (stereo not drawn),-14.4% (inactive)
21,O=C1CCCc2ccccc21,2.2% (inactive)
22,COC(C)CCO (stereo not drawn),0.616% (inactive)
23,CCCc1c2oc(C(=O)O)cc(=O)c2cc2c(=O)cc(C(=O)O)n(CC)c12,-2.45% [at 35.3 µM] (inactive)
24,CN1CCN(c2c(F)cc3c(=O)c(C(=O)O)cn(CCF)c3c2F)CC1,-0.752% [at 35.3 µM] (inactive)
25,CC(C)Nc1nc(N)nc(Cl)n1,-0.676% (inactive)
26,CC(=O)N[C@@H](CC(C)C)C(=O)O,-1.35% [at 35.3 µM] (inactive)
27,COc1cc(Cl)ccc1Cl,0.442% (inactive)
28,C1CCOC1,3.07% (inactive)
